LmPK inh – LmPK (Leishmania mexicana) enzyme inhibition; purified LmPK, Kinase-Glo ATP luminescence, 1 h; Potency, µM (series often up to 57.5 µM), usual class: inhibitors; actives 0.37% (n = 290,000)
Target sequence (Q27686 whole entry, looked up): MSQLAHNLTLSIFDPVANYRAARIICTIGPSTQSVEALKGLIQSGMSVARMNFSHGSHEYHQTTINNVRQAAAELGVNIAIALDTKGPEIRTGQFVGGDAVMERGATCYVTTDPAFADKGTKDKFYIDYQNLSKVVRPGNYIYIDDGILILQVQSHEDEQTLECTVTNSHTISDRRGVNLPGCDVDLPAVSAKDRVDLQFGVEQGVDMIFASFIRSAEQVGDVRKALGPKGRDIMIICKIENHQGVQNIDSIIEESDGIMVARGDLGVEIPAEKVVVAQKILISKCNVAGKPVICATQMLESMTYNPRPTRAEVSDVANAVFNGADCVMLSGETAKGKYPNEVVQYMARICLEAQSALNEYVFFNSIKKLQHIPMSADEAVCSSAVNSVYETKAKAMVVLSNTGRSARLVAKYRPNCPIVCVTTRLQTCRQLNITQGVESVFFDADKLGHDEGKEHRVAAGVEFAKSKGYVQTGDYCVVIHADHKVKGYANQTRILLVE
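Kinase-Glo luminescence read after 1 h RT reaction of 0.1 nM LmPK with 0.5 mM PEP and 0.1 mM ADP. Activity scaled between uninhibited and enzyme-free controls.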
RE007 growth inh – less growth of the S. pombe RE007 Vpr strain; S. pombe RE007 Vpr strain, BacTiter-Glo ATP luminescence, 24 h; Potency, µM (doses to about 92.2 µM), hits mostly inhibitors; actives 0.21% (n = 360,000); AID 651644; active means well fitted falling curve with a large enough effect; inconclusive means small, poorly fitted or top-dose-only effect; inactive means no such curve, though single readings can be large or run the other way; further: nearly all actives have a fitted effect of over 50% in size
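Fission yeast RE007 carrying one integrated HIV-1 vpr copy, seeded at OD 0.01 in PMG+AL medium with 23 nL pinned compound. Grown 24 h at 30 degrees; viability read by BacTiter-Glo luminescence after 5 min.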
Giardia FBPA inh – blocks Giardia fructose-bisphosphate aldolase activity; A8B2U2; actives 0.71% (n = 290,000); Potency, µM (series often up to 59.6 µM), usual class: inhibitors; purified Giardia FBPA; further: nearly all actives have a fitted effect of over 55% in size
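Giardia FBPA (40 nM reagent) was preincubated 10 min at RT with compound (up to 57.5 uM final), then substrate plus GAPDH/TPI/NAD/arsenate coupling system with diaphorase/resazurin was added; resorufin fluorescence (525/598 nm) was read after 20 min.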
Tb PYK inh – blocks Trypanosoma brucei pyruvate kinase; TbPYK enzyme, Kinase-Glo Plus ATP luminescence, 45 min; Potency, µM (highest dose often 76.8 µM), actives largely listed as inhibitors; actives 0.12% (n = 410,000); AID 624173; further: nearly all actives have a fitted effect of over 50% in size
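Glycolytic pyruvate kinase of T. brucei was incubated with substrate, test compound and 130 uM ADP for 45 minutes at room temperature. Luminescent Kinase-Glo Plus signal was measured after 10 minutes.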
Each line names hits and unclear results; the compound was inactive in the other large screens. In the library only some 0.95% were active in any assay of this set; here they are far more common. Unless noted, the call rests on the fitted dose curve; in most records, active means well fitted curve in the direction sought with a large enough effect; inconclusive means small, poorly fitted or top-dose-only effect, or another doubt; inactive means no such curve, though single readings can be large; an effect the other way counts as inactive or inconclusive.

Cn1c(O)c(C=NCCN2CCN(C(=O)c3ccccc3)CC2)c(=O)n(C)c1=O	none
CC(C)(C)C1=CC=C(C(C)(C)C)C(=O)C1=O	LmPK inh 22µM, Giardia FBPA inh 7.9µM (no result: RE007 growth inh, Tb PYK inh)
COc1ccccc1NS(=O)(=O)c1cccc2cccnc12	none
O=C(CCN1CCN(c2ccccc2F)CC1)c1ccc(Br)cc1	RE007 growth inh 32µM
COc1ccc(Cl)cc1-c1n[nH]c(=S)n1C	Tb PYK inh inconclusive
Cc1ccc(C)c(N2CCN(c3nc4ccccc4c(=O)n3-c3ccc(Cl)cc3)CC2)c1	none (no result: LmPK inh, RE007 growth inh, Giardia FBPA inh)
COc1ccc(C(=O)CCN2CCN(c3ccc(OC)cc3)CC2)cc1	RE007 growth inh inconclusive
Cc1cccc(-n2c(-c3ccc(Br)o3)n[nH]c2=S)c1	Tb PYK inh inconclusive (no result: LmPK inh, Giardia FBPA inh)
CC1=NN(c2ccc([N+](=O)[O-])cc2)C(=O)/C1=C\N(C)C	LmPK inh 16µM, RE007 growth inh 6.3µM
CCCCOc1ccc(Nc2cc(Cl)ccc2C(=O)O)cn1	LmPK inh inconclusive, RE007 growth inh 28µM
O=C(OCn1ncc(Br)c(Br)c1=O)c1ccccc1Cl	RE007 growth inh 6.3µM
CCC(=O)OCOc1ccc(/C=C2/CCC(CN(C)C)C2=O)cc1 (stereo not given)	RE007 growth inh 8.9µM (no result: LmPK inh, Giardia FBPA inh)
CCc1cc2c(=O)[nH]c(N3CCCC3)nc2s1	none
O/C(=C\c1nc2ccccc2nc1/C=C(\O)c1ccccc1)c1ccccc1	LmPK inh inconclusive, Giardia FBPA inh 3.2µM
CCCCS(=O)(=O)/C=C\C1C2C=CC(C2)C1S(=O)(=O)CCCC (stereo not given)	none
O=C(COCCOCCOCC(=O)Nc1c(I)cc(I)c(C(=O)O)c1I)Nc1c(I)cc(I)c(C(=O)O)c1I	none (no result: LmPK inh, RE007 growth inh, Giardia FBPA inh)
O=C1C=CC(=O)N1c1ccc2c(c1)C(NC(=O)C(F)(F)F)c1ccccc1-2 (stereo not given)	RE007 growth inh 40µM, Tb PYK inh inconclusive (no result: LmPK inh, Giardia FBPA inh)
COc1ccc(C2NC(=O)N(C)C3=C2C(=O)N(c2ccc(Br)cc2)C3)cc1 (stereo not given)	none (no result: LmPK inh, RE007 growth inh, Giardia FBPA inh)
COc1ccc(Cl)cc1NC(=O)C1CCN(S(=O)(=O)c2ccc3c(c2)CC(C)N3C(C)=O)CC1 (stereo not given)	none (no result: LmPK inh, RE007 growth inh, Giardia FBPA inh)
FC(F)(F)c1ccc(-c2noc(-c3ccccc3)c2I)cc1	none (no result: LmPK inh, RE007 growth inh, Tb PYK inh)
S=c1[nH]nc(-c2ccc(Br)cc2)n1Cc1ccco1	LmPK inh 22µM, Tb PYK inh 5.6µM
COc1ccccc1N1CCN(C(c2cc3ccc(C)cc3[nH]c2=O)c2nnnn2C2CCCC2)CC1 (stereo not given)	Giardia FBPA inh 28µM
CCOC(=O)CN[C@@H](C(=O)N1CC[C@H]1C(=O)NCc1ccc(/C(N)=N/O)cc1)C1CCCCC1	none (no result: LmPK inh, RE007 growth inh, Giardia FBPA inh)
CCOc1ccc(-c2noc(CSc3nnc(Cc4ccccc4)n3-c3cccc(C)c3)n2)cc1	none (no result: LmPK inh, RE007 growth inh, Giardia FBPA inh)
Nc1ccccc1S(=O)(=O)Nc1cccc2cccnc12	Giardia FBPA inh 14µM (no result: LmPK inh, RE007 growth inh, Tb PYK inh)
CCOC(=O)C1CCCN(C2CC(=O)N(c3ccc(N4C(=O)CC(N5CCCC(C(=O)OCC)C5)C4=O)cc3)C2=O)C1 (stereo not given)	none
S=c1[nH]nc(-c2ccccc2)n1Cc1ccccc1	LmPK inh 10µM, Tb PYK inh inconclusive
O=C(CCN1CCN(c2ccccc2)CC1)c1ccc(Br)cc1	RE007 growth inh inconclusive
Fc1ccc(NCc2n[nH]c(=S)n2Cc2ccccc2)cc1	LmPK inh inconclusive, Tb PYK inh 7.1µM
O=C1C=CC2(O[C@H](c3ccccc3)[C@@H](c3ccccc3)O2)[C@H](Sc2ccccc2O)C1	RE007 growth inh 40µM, Tb PYK inh inconclusive (no result: LmPK inh, Giardia FBPA inh)
Cc1cc2cc(C(c3nnnn3Cc3ccco3)N3CCCCC3)c(=O)[nH]c2cc1C (stereo not given)	none
COc1ccc(-c2[nH]n(-c3ccc([N+](=O)[O-])cc3)c(=O)c2C=NCCN2CCNCC2)cc1	LmPK inh 16µM, Giardia FBPA inh inconclusive (no result: RE007 growth inh, Tb PYK inh)
Cc1[nH]n(-c2ccc([N+](=O)[O-])cc2)c(=O)c1C=NCCN1CCN(C(=O)c2ccccc2)CC1	LmPK inh 28µM, RE007 growth inh inconclusive
N#C/C(=C\c1ccc(O)c(O)c1)C(=O)c1ccc(O)c(O)c1	Tb PYK inh inconclusive (no result: LmPK inh)
CCCCc1n[nH]c(=S)n1Cc1ccccc1	Tb PYK inh inconclusive
CCn1c(-c2ccco2)n[nH]c1=S	Giardia FBPA inh inconclusive, Tb PYK inh inconclusive

Screens: PubChem, National Center for Advancing Translational Sciences (NCATS)
